# Test results taken from PMC11024108.
# Columns and labels:
# Test in all cases: cross-link between two proteins; cross-linking mass spectrometry
# [1] = molecular target: Small ribosomal subunit protein eS4, X isoform (UniProt P62701)
# [2] = molecular target: Small ribosomal subunit protein uS19 (UniProt P62841)
# [3] = molecular target: Small ribosomal subunit protein uS4 (UniProt Q6ZWN5)
# Syntaxin-1B = Syntaxin-1B (UniProt P61264)
# Tubulin alpha-1C chain = Tubulin alpha-1C chain (UniProt Q9BQE3)
# Tubulin beta-2A chain = Tubulin beta-2A chain (UniProt Q7TMM9)
# [4] = molecular target: Ubiquitin-like FUBI-ribosomal protein eS30 fusion protein (UniProt P62861)
# [5] = molecular target: Ubiquitin-ribosomal protein eS31 fusion protein (UniProt P62979)
# [6] = molecular target: cAMP-dependent protein kinase catalytic subunit beta (UniProt P68181)
# [7] = molecular target: cAMP-dependent protein kinase type II-beta regulatory subunit (UniProt P31324)
# cAMP-dependent protein kinase type II-beta regulatory subunit, sequence (P31324 whole entry): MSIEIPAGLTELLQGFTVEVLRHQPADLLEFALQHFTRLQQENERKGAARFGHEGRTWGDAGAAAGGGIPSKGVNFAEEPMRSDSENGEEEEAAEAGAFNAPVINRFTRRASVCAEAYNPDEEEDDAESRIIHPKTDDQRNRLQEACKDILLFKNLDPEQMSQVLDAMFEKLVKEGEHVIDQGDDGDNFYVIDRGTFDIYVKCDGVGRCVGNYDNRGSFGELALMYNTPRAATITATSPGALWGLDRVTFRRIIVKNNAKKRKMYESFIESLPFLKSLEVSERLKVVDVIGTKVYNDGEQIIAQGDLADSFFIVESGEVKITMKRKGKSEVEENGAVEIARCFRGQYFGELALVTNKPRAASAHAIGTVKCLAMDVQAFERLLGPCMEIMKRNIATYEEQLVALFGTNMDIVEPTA
# Syntaxin-1A, O35526, sequence (O35526 whole entry): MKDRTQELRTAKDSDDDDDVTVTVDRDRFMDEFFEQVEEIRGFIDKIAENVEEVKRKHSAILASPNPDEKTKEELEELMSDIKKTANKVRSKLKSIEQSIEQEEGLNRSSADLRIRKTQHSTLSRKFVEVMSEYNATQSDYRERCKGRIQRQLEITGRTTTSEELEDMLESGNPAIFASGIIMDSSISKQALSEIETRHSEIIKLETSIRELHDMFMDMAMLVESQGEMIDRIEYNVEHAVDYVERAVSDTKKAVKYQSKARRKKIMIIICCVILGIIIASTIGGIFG
# Syntaxin-1B, sequence (P61264 whole entry): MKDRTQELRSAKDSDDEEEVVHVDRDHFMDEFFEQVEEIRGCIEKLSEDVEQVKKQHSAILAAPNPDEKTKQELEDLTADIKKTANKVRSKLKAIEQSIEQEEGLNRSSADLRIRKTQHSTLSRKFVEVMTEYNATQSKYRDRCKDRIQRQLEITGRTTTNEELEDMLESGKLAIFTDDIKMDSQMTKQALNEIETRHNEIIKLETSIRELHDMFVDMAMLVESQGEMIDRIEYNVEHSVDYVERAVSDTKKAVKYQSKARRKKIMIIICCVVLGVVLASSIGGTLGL
# Tubulin alpha-1A chain, P68369, sequence (P68369 whole entry): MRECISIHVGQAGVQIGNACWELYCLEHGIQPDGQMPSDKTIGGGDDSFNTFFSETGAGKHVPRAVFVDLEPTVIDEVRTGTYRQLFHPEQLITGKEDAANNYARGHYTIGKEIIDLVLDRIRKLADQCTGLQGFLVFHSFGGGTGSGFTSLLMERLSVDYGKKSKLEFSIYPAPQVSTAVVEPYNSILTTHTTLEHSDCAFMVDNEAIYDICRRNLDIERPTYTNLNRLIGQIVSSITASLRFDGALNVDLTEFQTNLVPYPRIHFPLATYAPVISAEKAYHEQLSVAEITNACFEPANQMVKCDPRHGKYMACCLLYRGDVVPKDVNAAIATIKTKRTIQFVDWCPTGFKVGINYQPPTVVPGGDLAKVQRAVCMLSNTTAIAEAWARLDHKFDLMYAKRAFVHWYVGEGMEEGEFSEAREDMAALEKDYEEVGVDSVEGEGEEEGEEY
# cAMP-dependent protein kinase type II-alpha regulatory subunit, P12367, sequence (P12367 whole entry): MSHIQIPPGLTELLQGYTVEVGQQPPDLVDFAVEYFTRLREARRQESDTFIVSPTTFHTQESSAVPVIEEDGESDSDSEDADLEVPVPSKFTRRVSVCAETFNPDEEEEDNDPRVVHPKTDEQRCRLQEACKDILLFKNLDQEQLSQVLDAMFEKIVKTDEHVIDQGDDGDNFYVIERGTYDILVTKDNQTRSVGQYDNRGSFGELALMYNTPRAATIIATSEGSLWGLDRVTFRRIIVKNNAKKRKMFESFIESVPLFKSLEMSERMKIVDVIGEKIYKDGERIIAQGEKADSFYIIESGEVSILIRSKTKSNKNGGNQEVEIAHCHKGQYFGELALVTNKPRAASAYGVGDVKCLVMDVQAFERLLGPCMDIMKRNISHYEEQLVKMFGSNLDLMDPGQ
# Tubulin beta-2A chain, sequence (Q7TMM9 whole entry, the tested form may be a part): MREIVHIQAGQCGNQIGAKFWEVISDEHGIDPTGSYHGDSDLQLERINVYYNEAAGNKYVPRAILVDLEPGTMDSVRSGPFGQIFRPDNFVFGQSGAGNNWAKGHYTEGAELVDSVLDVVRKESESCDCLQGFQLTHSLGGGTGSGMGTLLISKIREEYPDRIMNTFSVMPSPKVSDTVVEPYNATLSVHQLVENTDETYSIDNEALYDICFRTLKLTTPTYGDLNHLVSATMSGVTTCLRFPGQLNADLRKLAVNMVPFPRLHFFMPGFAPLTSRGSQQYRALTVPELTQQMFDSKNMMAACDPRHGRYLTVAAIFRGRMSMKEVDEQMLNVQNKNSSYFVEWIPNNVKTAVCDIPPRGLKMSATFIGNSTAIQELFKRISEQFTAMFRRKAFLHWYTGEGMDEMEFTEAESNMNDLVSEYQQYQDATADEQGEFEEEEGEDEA
substance,measurement,setting,value
"Small ribosomal subunit protein uS4, P46781",listed as a hit,[1],yes
"Small ribosomal subunit protein uS13, P62269",listed as a hit,[2],yes
"Small ribosomal subunit protein eS4, P62702",listed as a hit,[3],yes
"Small ribosomal subunit protein uS5, P25444",listed as a hit,[3],yes
"Syntaxin-1A, O35526",listed as a hit,Syntaxin-1B,yes
"L-lactate dehydrogenase A chain, P00338",listed as a hit,Tubulin alpha-1C chain,yes
"Tubulin alpha-1A chain, P68369",listed as a hit,Tubulin beta-2A chain,yes
"Small ribosomal subunit protein uS3, P23396",listed as a hit,[4],yes
"Small ribosomal subunit protein uS15, P62277",listed as a hit,[5],yes
"Small ribosomal subunit protein eS7, P62081",listed as a hit,[5],yes
"cAMP-dependent protein kinase catalytic subunit alpha, P05132",listed as a hit,[6],yes
"cAMP-dependent protein kinase type II-alpha regulatory subunit, P12367",listed as a hit,[7],yes
